Source: PubChem BioAssay (NCATS)
Results filed as inconclusive are left out. Calls of active or inactive are those of the source. Calls follow the shape of the dose curve; as a rule, active = well fitted curve in the direction sought with a large enough effect; inconclusive = small, poorly fitted or top-dose-only effect, or another doubt; inactive = no such curve, though single readings can be large; an effect the other way counts as inactive or inconclusive.

How the values were obtained:
[1] = qHTS of pediatric cancer cell lines to identify multiple opportunities for drug repurposing: Primary screen for RD cells (AID 1347104); also: nearly all actives have a fitted effect of over 55% in size; also: potency is read from the fitted curve at half-maximal effect
How it was run: (§1)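 Luminescence from CellTiter-Glo served as readout of metabolically active cells after 48 h compound exposure. Titrations: MIPE 11-point, from 0.78 nM; NPC 8-point, from 0.59 nM (final). Concentration-response curves came straight from the primary screen.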

[2] = qHTS of pediatric cancer cell lines to identify multiple opportunities for drug repurposing: Primary screen for Rh41 cells (AID 1347108); also: nearly all actives have a fitted effect of over 70% in size; also: potency is read from the fitted curve at half-maximal effect;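 as to activity change, negative = cytotoxic: luminescence drop marks cytotoxic hits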
How it was run: as §1

[3] = qHTS of pediatric cancer cell lines to identify multiple opportunities for drug repurposing: Primary screen for MG 63 (6-TG R) cells (AID 1347105); also: nearly all actives have a fitted effect of over 50% in size; also: potency is read from the fitted curve at half-maximal effect
How it was run: as §1

[4] = qHTS of pediatric cancer cell lines to identify multiple opportunities for drug repurposing: Primary screen for control Hh wild type fibroblast cells (AID 1347106);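 also: a drop in luminescence marks cytotoxicity and a rise apparent proliferation; nearly all actives have a fitted effect of over 55% in size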
How it was run: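 Viability after 48 h compound treatment at 37C, 500-1,000 cells/well, read as ATP luminescence with CellTiter-Glo. Primary screens used 11-point (MIPE, 0.78 nM-46 µM) or 8-point (NPC, 0.59 nM-46 µM) final concentrations; follow-up screens used 11-point dilutions.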

[5] = qHTS of pediatric cancer cell lines to identify multiple opportunities for drug repurposing: Primary screen for Rh30 cells (AID 1347107); also: nearly all actives have a fitted effect of over 75% in size; also: potency is read from the fitted curve at half-maximal effect
How it was run: (§2)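 Cells (500-1,000/well) rested 5 h, then received compounds for 48 h; metabolically active cells were measured by CellTiter-Glo luminescence. Final concentrations spanned up to 46 µM (MIPE, 11-point) or 0.59 nM-46 µM (NPC, 8-point) in primary screens, 11-point in follow-ups.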

[6] = qHTS of pediatric cancer cell lines to identify multiple opportunities for drug repurposing: Confirmatory screen for A673 cells (AID 1347110);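 also: potency is read from the fitted curve at half-maximal effect; cells exposed to compound for 48 h before the viability read; nearly all actives have a fitted effect of over 65% in size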
How it was run: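 A673 cells at 500-1,000 cells/well were dosed 5 h after plating, in dilution series up to 46 uM final; primary runs used 8 or 11 points and confirmatory runs used 11 points. Viability was read by CellTiter-Glo luminescence after 48 h, against DMSO and 2.3 uM bortezomib controls.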

[7] = qHTS of pediatric cancer cell lines to identify multiple opportunities for drug repurposing: Confirmatory screen for SK-N-MC cells (AID 1347111);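 also: potency is read from the fitted curve at half-maximal effect; cells exposed to compound for 48 h before the readout; nearly all actives have a fitted effect of over 70% in size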
How it was run: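 Seed 500-1,000 cells/well; rest 5 h at 37 degrees C. Pin-transfer compounds, 11-point titration. Incubate 48 h. Add CellTiter-Glo, 15 min RT, read luminescence.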

[8] = qHTS of pediatric cancer cell lines to identify multiple opportunities for drug repurposing: Confirmatory screen for NB-EBc1 cells (AID 1347115);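 also: cells exposed to compound for 48 h before the viability read; nearly all actives have a fitted effect of over 45% in size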; also: potency is read from the fitted curve at half-maximal effect
How it was run: as §2

[9] = qHTS of pediatric cancer cell lines to identify multiple opportunities for drug repurposing: Confirmatory screen for TC32 cells (AID 1347118);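 also: potency is read from the fitted curve at half-maximal effect; cells exposed to compound for 48 h before the read; nearly all actives have a fitted effect of over 65% in size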
How it was run: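 Luminescent CellTiter-Glo read-out of metabolically active TC32 cells after 48 h compound exposure. Primary: MIPE 11-point, 0.78 nM–46 µM; NPC 8-point, 0.59 nM–46 µM. Confirmatory: 11-point dilutions.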

[10] = qHTS of pediatric cancer cell lines to identify multiple opportunities for drug repurposing: Confirmatory screen for MG 63 (6-TG R) cells (AID 1347119); also: nearly all actives have a fitted effect of over 55% in size; also: potency is read from the fitted curve at half-maximal effect
How it was run: as §2

[11] = qHTS of pediatric cancer cell lines to identify multiple opportunities for drug repurposing: Confirmatory screen for control Hh wild type fibroblast cells (AID 1347121); also: nearly all actives have a fitted effect of over 70% in size
How it was run: as §2

[12] = qHTS of pediatric cancer cell lines to identify multiple opportunities for drug repurposing: Confirmatory screen for LAN-5 cells (AID 1347113); also: potency is read from the fitted curve at half-maximal effect; nearly all actives have a fitted effect of over 65% in size
How it was run: as §2

[13] = qHTS of pediatric cancer cell lines to identify multiple opportunities for drug repurposing: Confirmatory screen for BT-37 cells (AID 1347117); settings: BT-37 pediatric cancer cells, viability; activity change, negative = cytotoxic: at 45.9 µM (top of the series); also: potency is read from the fitted curve at half-maximal effect; nearly all actives have a fitted effect of over 55% in size
How it was run: as §2

[14] = qHTS of pediatric cancer cell lines to identify multiple opportunities for drug repurposing: Confirmatory screen for BT-12 cells (AID 1347112); also: nearly all actives have a fitted effect of over 55% in size; also: potency is read from the fitted curve at half-maximal effect
How it was run: as §2

[15] = qHTS of pediatric cancer cell lines to identify multiple opportunities for drug repurposing: Confirmatory screen for DAOY cells (AID 1347114); also: potency is read from the fitted curve at half-maximal effect; nearly all actives have a fitted effect of over 65% in size
How it was run: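 Viability measured as metabolically active cells via CellTiter-Glo luminescence following 48 hours of compound exposure, 11-point dilutions in confirmatory testing. 500-1,000 cells/well plated 5 hours before dosing; controls were DMSO and 2.3 µM bortezomib.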

[16] = qHTS of pediatric cancer cell lines to identify multiple opportunities for drug repurposing: Confirmatory screen for U-2 OS cells (AID 1347122); also: nearly all actives have a fitted effect of over 65% in size; also: potency is read from the fitted curve at half-maximal effect
How it was run: as §2

[17] = qHTS of pediatric cancer cell lines to identify multiple opportunities for drug repurposing: Confirmatory screen for NB1643 cells (AID 1347109); also: potency is read from the fitted curve at half-maximal effect; nearly all actives have a fitted effect of over 45% in size
How it was run: as §2

Measured: Potency

C=CC(=O)Nc1cc(NC(=O)c2ccc(C)c(NC(=O)c3ccno3)c2)cc(C(F)(F)F)c1
active: [1] 33.2 µM | [2] 20.9 µM

O=c1ccn([C@@H]2O[C@H](CO)[C@H](O)[C@@H]2F)c(=O)[nH]1
inactive: [3]

CCc1cc(C(C)=NOCc2ccc(C3CCCCC3)c(C(F)(F)F)c2)ccc1CN1CC(C(=O)O)C1
active: [1] 5.9 µM | [6] 13.1 µM | [7] 8.27 µM | [9] 9.27 µM
inactive: [4] | [5] | [8] | [10] | [11]

N#CC(=C(N)Sc1ccc(N)cc1)c1ccccc1C(F)(F)F
inactive: [3] | [5]

Cn1c(Nc2ccc(C(F)(F)F)cc2)nc2cc(Oc3ccnc(-c4ncc(C(F)(F)F)[nH]4)c3)ccc21
active: [1] 4.18 µM | [7] 7.37 µM | [12] 18.5 µM | [8] 16.5 µM | [13] 4.65 µM | [10] 13.1 µM
inactive: [5]

CCOC(=O)N1CCN([N+]([O-])=NOc2ccc([N+](=O)[O-])cc2[N+](=O)[O-])CC1
active: [1] 18.7 µM | [3] 18.7 µM | [2] 4.18 µM
inactive: [4] | [5]

O=[N+]([O-])c1cn2c(n1)OC[C@@H](OCc1ccc(OC(F)(F)F)cc1)C2
inactive: [3] | [4] | [5]

CC(C)n1cnc2c(NCCc3ccc(O)cc3)nc(-c3csc4ccccc34)nc21
active: [1] 11.8 µM | [3] 18.7 µM | [5] 18.7 µM | [2] 11.8 µM
inactive: [4]

COc1cc([C@@H]2c3cc4c(cc3[C@@H](O[C@@H]3O[C@@H]5CO[C@@H](c6cccs6)O[C@@H]5[C@H](O)[C@@H]3O)[C@H]3COC(=O)[C@H]23)OCO4)cc(OC)c1O
active: [1] 2.96 µM | [6] 0.657 µM | [7] 0.104 µM | [14] 3.69 µM | [15] 5.22 µM | [13] 0.261 µM | [16] 2.33 µM
inactive: [11]

CCOC(=O)N1CCN([N+]([O-])=NOc2ccc([N+](=O)[O-])cc2C#N)CC1
active: [1] 4.69 µM | [17] 3.69 µM | [6] 2.61 µM | [7] 3.29 µM | [12] 4.65 µM | [15] 2.33 µM | [13] 3.29 µM | [9] 2.33 µM
inactive: [5] | [11]

COC1=C(OC)C(=O)C(CC=C(C)CCC=C(C)CCC=C(C)CCC=C(C)CCC=C(C)CCC=C(C)CCC=C(C)CCC=C(C)CCC=C(C)CCC=C(C)C)=C(C)C1=O
inactive: [1] | [3] | [4] | [5] | [2]

CC(C)c1cnn2c(NCc3ccccc3)cc(NCCCCCCN)nc12
active: [1] 18.7 µM | [3] 5.9 µM | [2] 7.43 µM

Cc1cc(-c2nnc3n2CCCCC3)c(C)n1-c1ccccc1
inactive: [1] | [3] | [4] | [2]

O=C(NCc1ccccc1)[C@H](Cc1ccccc1)NC(=O)[C@@H]1O[C@@H]1C(=O)NCCc1ccc(O)cc1
active: [6] 10.4 µM
inactive: [3] | [4] | [2] | [14] | [11] | [16]

Nc1nc(N)c2nc(-c3cccc(O)c3)c(-c3cccc(O)c3)nc2n1
active: [1] 11.8 µM

CC1(C)CC(O)CC(C)(C)N1[O]
inactive: [1] | [3] | [4] | [5] | [2]

O=C1NCCc2[nH]c(-c3ccncc3)cc21
inactive: [4] | [5] | [11]
active: [1] 6.62 µM | [2] 2.35 µM | [6] 2.08 µM | [7] 7.37 µM | [14] 2.33 µM | [15] 4.14 µM | [13] 2.33 µM | [9] 4.14 µM | [10] 8.27 µM
